Reference: ChEMBL document CHEMBL3988442, “University of Dundee, Small-Polar-MMV Screening Library” (2021)
Out of some 38,000 compounds screened, about 1,200 (3.2%) showed an effect of 50% or more. The median lay at about -58%. The sample holds strong results, similar compounds and a random draw of the others, so the mix is not that of the screen.

These compounds were tested on Plasmodium falciparum (assay: Calibr Malaria Delayed Death Assay SOP). Conditions: concentration 4.99e-06 (unit not given; other assays of the set use mol/L).
Type: functional, organism-based
Set-up: scale not given: in the data most compounds retested in dose-response had high values

SMILES	Percent Effect [%]
COc1ccc(-c2c(C)nn3c(=N)c(C#N)n[nH]c23)cc1OC	87.26
Cc1cccc(CN2CCC(NCC3CNc4cc(C)nn4C3)CC2)c1 (centres undefined)	85.82
Cc1nn(C)c(C)c1S(=O)(=O)NCC1(C(N)=O)CCOCC1	-35.42
OC1(CN2CCOC(Cn3cncn3)C2)CCCCC1 (centres undefined)	-41.07
Cc1cccc(CN2CC[C@@H]3O[C@@H](C(=O)N4CCN(C)CC4)C[C@@H]32)c1	7.549
O=C1CCCN1Cc1ncn2c1CN(C(=O)Cc1ccccc1)CCC2	-76.95
CCn1cc(CN2CCCN(C(=O)CCN3CCCC3=O)CC2)cn1	-110.7
CN(Cc1ccc([S+](C)[O-])cc1)c1cncc(Br)c1 (centres undefined)	-68.65
CCn1ncc2c1C(COC)CN(Cc1ccc(C)o1)C2 (centres undefined)	-90.58
O=C(O)C(F)(F)F.O=C(O)C(F)(F)F.O=C(O)C(F)(F)F.c1ccc(CN2C[C@@H]3COC[C@]3(COCc3ccncc3)C2)nc1	-55.25
O=C(O)C(F)(F)F.O=C(O)C(F)(F)F.O=C(O)c1c(-c2ccncc2)ncc2c1CCN(CC1CCOC1)C2 (centres undefined)	-34.25
CCCS(=O)(=O)NCCc1ncc(C)s1	-127.4
CC(C)CC(C)NC1CCN(c2cccc(-c3cscn3)c2)CC1 (centres undefined)	51.64
O=C(NC1CC1)[C@H]1C[C@@H]2CCN(Cc3ccc4c(c3)OCO4)C[C@@H]2O1.O=C(O)C(F)(F)F	-22.11
N[C@H]1CN(S(=O)(=O)c2ccccc2)C[C@@H]1C1CC1	-1.115
Cc1cccc(N2CCOCC3(C2)CN(c2cnn(C)c2)C(=O)CO3)n1.O=C(O)C(F)(F)F (centres undefined)	-79.15
CN(Cc1ccsc1)c1nc(-c2ccccn2)nc2c1CCNCC2	79.12
Cc1ccoc1-c1nnc(CN2CCn3c(nnc3C(C)C)C2)o1	-39.14
Cc1nc2ccnn2c(C)c1CCC(=O)N1CCSCC1	-118.8
CC(=O)N(C)c1nc(Cn2nnnc2C(C)C)cs1	-150.3

SMILES	Percent Effect [%]
CC(C)Nc1cc(N2CCC(n3cc(CCO)nn3)CC2)ncn1	-78.28
CCc1nnc(SCc2nonc2C)n1C	-83.75
COc1c(CNCc2ccccc2Cn2cncn2)c(C)nn1C	-2.524
O=C(NCc1ccccc1-n1cccn1)N1CCN2CCCCC2C1 (centres undefined)	-71.32
COCCNC(=O)c1cccnc1Oc1ccc(Cl)cc1	-11.3
N#Cc1cnc(NCCCN2C(=O)COc3ccccc32)c(Cl)c1	-83.56
Cc1cc(CNCC2(O)CCOCC2)ccc1Br	44
O=C(C1CCCO1)N1CCC2(CC1)COCCN2CC1CC1 (centres undefined)	-162.7
COc1ccccc1CN1C[C@@H]2COC[C@]2(COc2cccnc2)C1.O=C(O)C(F)(F)F.O=C(O)C(F)(F)F	52.99
COc1c(CNCc2ccccc2Cn2cccn2)c(C)nn1C	54.96
COc1ccc(-c2cn3c(n2)CO[C@@H](CNCc2nccn2C)C3)cc1	20.49
Cc1cc(C(C)(O)CNC(=O)CCn2ccnc2C(C)C)c(C)o1 (centres undefined)	-18.43
Cc1ccc(C(C(=O)N2CCC(Cc3noc(C)n3)CC2)N(C)C)cc1 (centres undefined)	25.87
Cc1ccc(CSc2ncc(Br)c(C(=O)O)n2)cc1	-107.1
Cc1cnn(C2CN(CC(=O)NCc3ccccn3)C2)c1	-188.5
Cn1cc(CN2C[C@H]3CCN(C(=O)c4cscn4)C[C@H]3C2)cn1.O=C(O)C(F)(F)F	-59.18
COc1c(CNCc2cccc(Cn3cccn3)c2)c(C)nn1C	6.408
O=C(O)c1cc(S(=O)(=O)Nc2cccc3c2OCCO3)c(Cl)cc1F	-73.09
CCCS(=O)(=O)N1CCC2(CN(c3ccccc3)C(=O)CN2C)C1.O=C(O)C(F)(F)F (centres undefined)	-40.82
CC(C(=O)Nc1ccccc1Sc1ccccc1)S(C)(=O)=O (centres undefined)	-117.7

SMILES	Percent Effect [%]
O=S(=O)(c1cc(F)ccc1F)N1CCCC1c1ccco1 (centres undefined)	-139.7
COc1cc(C)sc1C(=O)NCCC(=O)N(C)Cc1ccccc1	58.21
COc1ccc(NC(=O)C(c2cccc(F)c2)N2CCOCC2)cc1 (centres undefined)	-6.296
Cc1cc(-c2cc(S(=O)(=O)N3C[C@H](C4CC4)[C@@H](N)C3)c(C)s2)[nH]n1	61.47
Cc1cc(CNCC2(O)CCOCC2)ccc1F	16.95
Cc1cccnc1CNC[C@H]1Cn2cc(-c3ccccc3)nc2CO1	30.07
Cc1nn(C)c(Oc2ccccc2)c1CNC1CCCCNC1=O (centres undefined)	-0.05055
CCSc1ncc(-c2cc(C3CC3)nc(N)c2C#N)cn1	1.431
COc1ccc(CCN)cc1-c1ccc(S(C)(=O)=O)cc1	18.27
N#Cc1ccc(NCCCN2C(=O)COc3ccccc32)nc1	-38.04
c1ccc2c(c1)COC1(CCCC1)N2	-67.59
CN1CCCC2(CCN(C(=O)c3ccncc3)C2)C1 (centres undefined)	-70.03
CNS(=O)(=O)CCCN1CCCN(Cc2ccccc2)CC1C (centres undefined)	57.31
CC1CCN(c2nc3ncc4c(c3c(=O)[nH]2)CC(C)(C)CC4=O)CC1	-163.1
Cc1ccc(NCCNC(=O)c2cc(CC(C)C)n[nH]2)nn1	-140.2
CN(C)c1cc(C(=O)NCCc2n[nH]c(=O)[nH]2)ccn1	-61.85
COc1ccc(-c2ccccc2CCN)c(OC)c1OC	81.6
CC(C)CCN1CCN(CC(=O)Nc2ccc3nsnc3c2)CC1	-73.84
NCC1Cc2cc(-c3nccc(N4CCC(O)CC4)n3)cc(F)c2O1 (centres undefined)	83
